Reference: PubChem BioAssay

What follows are compounds tested against NADPH oxidase 2 (Homo sapiens) (UniProt P04839) (assay: NOX2-dependent H2O2 signal modulators, primary screen, NOX inhibitor project, cell-based, HEK293-NOX2, PMA-stimulated, Amplex Red fluorescence (AID 1159; further: test concentration not given here)). Conditions: 45 min, higher = more signal, called active from +8 up or from −8 down.
Sequence of NADPH oxidase 2 (Homo sapiens) (P04839 whole entry, looked up): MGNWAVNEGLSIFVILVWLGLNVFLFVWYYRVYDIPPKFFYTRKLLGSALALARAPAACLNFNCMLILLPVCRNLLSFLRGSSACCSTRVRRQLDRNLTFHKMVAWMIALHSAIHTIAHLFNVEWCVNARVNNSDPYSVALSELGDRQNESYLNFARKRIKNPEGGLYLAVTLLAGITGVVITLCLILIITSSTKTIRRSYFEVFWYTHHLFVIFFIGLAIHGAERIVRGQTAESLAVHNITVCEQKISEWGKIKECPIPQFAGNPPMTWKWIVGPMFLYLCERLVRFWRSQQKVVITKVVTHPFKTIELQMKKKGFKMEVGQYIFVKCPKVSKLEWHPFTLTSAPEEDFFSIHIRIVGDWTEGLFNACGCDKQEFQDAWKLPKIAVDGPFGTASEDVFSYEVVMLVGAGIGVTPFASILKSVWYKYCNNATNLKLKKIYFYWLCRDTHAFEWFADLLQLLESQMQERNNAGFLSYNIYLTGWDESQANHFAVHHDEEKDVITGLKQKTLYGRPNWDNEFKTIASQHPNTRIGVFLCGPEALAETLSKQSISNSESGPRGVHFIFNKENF

z-score, inactive:
C#CCCCON=C1C[C@@H](O)[C@@H](O)[C@@H]2[C@@H]3C(=O)N(Cc4ccccc4)C(=O)[C@@H]3CC[C@@H]12 -0.727
CCCNC(=O)OC[C@H]1O[C@H](CCON=C(C)CCC(=O)OC[C@H]2O[C@H](c3ccccc3)C=C[C@@H]2Oc2ccc(OC)cc2)C=C[C@@H]1Oc1ccc(OC)cc1 -0.245
CO[C@H]1COC(=O)[C@@H](C)COC(=O)[C@H](C)NC(=O)CC=C[C@H]1C 1.72
C[C@@H](c1ccccc1)N1C(=O)[C@H]2[C@H]3[C@H](O)[C@H](O)CC(=O)[C@H]3CC[C@H]2C1=O -0.522
CO[C@H]1COC(=O)CC=C[C@@H](C)[C@H](NS(=O)(=O)c2ccc(C)cc2)COC(=O)CCC[C@@H]1C -0.255
CO[C@@H]1COC(=O)[C@H](CCSC)NC(=O)CC=C[C@@H](C)COC(=O)[C@H](C)NC(=O)CC=C[C@H]1C -0.906
CCC(=O)[C@@]1(O)C(=O)N2C(=C3C(=O)OCC[C@@H]31)N(Cc1ccccc1)C(C)=C(C(=O)OC)[C@H]2c1ccccc1 0.0553
CCOC(=O)[C@H](CC(C)C)NC(=O)CCC1CC(OC(=O)NCCc2ccc(F)cc2)CC2(CCCC(COC(=O)NCCOc3ccccc3)O2)O1 (stereo partly specified) 1.82
CCCNC(=O)OC[C@H]1O[C@H](CCON=C(C)CCN2CCCc3nc(C)c(C)cc32)C=C[C@@H]1Oc1ccc(OC)cc1 -0.995
O=C1CCCC=C1C(O)CCOC(c1ccccc1)(c1ccccc1)c1ccccc1 (stereo unspecified) 1.69
CCCNC(=O)OC[C@H]1O[C@H](CCON=Cc2ccc(C(=O)N3[C@H](c4ccc(C)cc4)[C@@H](C)CC[C@H]3C(=O)OC)cc2)C=C[C@@H]1Oc1ccc(OC)cc1 0.725
C[C@@H]1CC[C@H]2C(=O)O[C@@H](Cc3ccccc3)CN2[C@H]1c1ccc(Br)cc1 -0.251
Cc1cc2c(nc1C)CCCCN2CC(C)ON=C1[C@H]2CCn3c(=O)n(-c4ccccc4)c(=O)n3[C@H]2[C@H](O)[C@@H]2O[C@H]12 (stereo partly specified) -1.86
C#CCCCON=C1C[C@@H](O)[C@@H](O)[C@@H]2[C@@H]3C(=O)N(c4ccc(F)cc4F)C(=O)[C@@H]3CC[C@@H]12 2.01
CCOC(=O)NN=C1C[C@@H](O)[C@@H](O)[C@@H]2[C@@H]3C(=O)N(c4cccc(Oc5ccccc5)c4)C(=O)[C@@H]3CC[C@@H]12 0.361
CO[C@@H]1COC(=O)[C@H](CCSC)NC(=O)CC=C[C@@H](C)COC(=O)CCC[C@H]1C -1.12
O=c1n(-c2ccccc2)c(=O)n2n1CC[C@@H]1C(=NOCc3ccccc3)[C@H]3O[C@H]3[C@@H](O)[C@@H]12 -3.43
C[C@@H](c1ccccc1)N1C(=O)[C@H]2[C@H]3[C@H](O)[C@H](O)CC(=NO[C@@H]4O[C@H](CO)[C@@H](O)[C@H](O)[C@H]4O)[C@@H]3CC[C@H]2C1=O -0.119
CC(C)=CCCC(C)=CCON=C1C[C@@H](O)[C@@H](O)[C@@H]2[C@@H]3C(=O)N(c4ccc(F)cc4F)C(=O)[C@@H]3CC[C@@H]12 -0.333
Cc1ccc(S(=O)(=O)OC[C@H]2CN3[C@H](c4ccc(Br)cc4)[C@@H](C)CC[C@H]3C(=O)O2)cc1 0.407
CC(C)CON=C1C[C@@H](O)[C@@H](O)[C@@H]2[C@@H]3C(=O)N(C[C@@H]4CCCO4)C(=O)[C@@H]3CC[C@@H]12 0.957
CC(C)=NOC[C@@H](C)[C@H](OCc1ccccc1)C(C)C 0.409
CO[C@H](C1CCCCC1)[C@H](C)C=CCC(=O)OCCCc1ccccc1 0.435
CCOC(=O)[C@H](CC(C)C)NC(=O)CCC1CC(OC(=O)NCc2ccc3c(c2)OCO3)CC2(CCCC(COC(=O)NCc3cccc(C(F)(F)F)c3)O2)O1 (stereo partly specified) 1.46
CC(C)=CCCC(C)=CCON=C1C[C@@H](O)[C@@H](O)[C@@H]2[C@@H]3C(=O)N(C(C)(C)C)C(=O)[C@@H]3CC[C@@H]12 -1.14
CCOC(=O)[C@H](Cc1ccccc1)NC(=O)CCC1CC(OC(=O)NCCc2ccc(F)cc2)CC2(CCCC(COC(=O)NCCc3ccccc3OC)O2)O1 (stereo partly specified) -0.106
